# Screening data from PubChem BioAssay.
# FMDV inh: blocks foot and mouth disease virus. FMDV antiviral cell-based qHTS. Potency, µM (titrated, usually from 57.9 µM), for inactives: at the top dose activity change, negative = inhibition, usual class: inhibitors. 1.2% of 410,000 active. AID 1159524; calls by dose curve; tested in HEK293T cells; further: read-out not given here; potency means the concentration at half of the fitted maximal effect; nearly all actives have a fitted effect of over 45% in size
# Marburg entry inh: blocks Marburg virus binding to or entry into cells; 1.8% of 300,000 active; AID 540276; Potency, µM (top dose mostly 37.8 µM), for the others: at the highest dose activity change, negative = inhibition, most hits filed as inhibitors; Marburg virus pseudotyped entry inhibition, cell reporter; calls by dose curve; tested in HEK293 cells; further: potency means the concentration at half of the fitted maximal effect
# LASV entry inh: Lassa virus entry inhibition | Lassa virus pseudotype entry inhibition, cell reporter | Potency, µM (top dose mostly 37.9 µM), without a hit: top-dose activity change, negative = inhibition, usual class: inhibitors | 1.2% of 300,000 active; calls by dose curve; tested in HEK293 cells; further: potency means the concentration at half of the fitted maximal effect; nearly all actives have a fitted effect of over 50% in size
# HCMV antiviral: inhibitors of human cytomegalovirus | HFF cells, HCMV-luciferase reporter, 72 h; hits give low values | activity change, negative = inhibition, % at 57.5 µM | 4.5% of 410,000 active; in the data active means activity change below about -60%; inconclusive means no clear call, values can overlap the other calls; inactive means above about -39%
#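 Cell-based, HFFs, 1000 cells/well, 16 h 37C; cpds in DMSO + HCMV-luc, MOI 1 PFU/cell; 72 h 37C; OneGlo luminescence after 5 min RT; norm. to buffer vs Salinomycin 10uM.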
# HCV inh: blocks hepatitis C virus. Huh7.5.1 HCVcc-Cre infection, luciferase reporter, 44 h. Potency, µM (series often up to 41.8 µM), for inactives: top-dose activity change, negative = inhibition, hits mostly inhibitors. 3.4% of 340,000 active; active means well fitted inhibition curve with a large enough effect; inconclusive means small, poorly fitted or top-dose-only effect, or another doubt; inactive means no such curve, though single readings can be large or run the other way; further: potency means the concentration at half of the fitted maximal effect
#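 Cells (1,000/well) were plated 4 h before compound, then infected with HCVcc-Cre virus (~0.5 moi). After 44 h further culture, infection was read as luciferase luminescence following a 15 min substrate incubation at room temperature.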
# * marks the source's active call; other numbers are inactive results; ? = inconclusive; nt = no result shown; + = active, no number; [ ] = remark or other dose. Only some compounds are listed: those with a hit (about 7.9% of all), similar ones and a draw of the others. On the % scale 0 is the no-effect control and ±100 the full control effect.
SMILES,FMDV inh,Marburg entry inh,LASV entry inh,HCMV antiviral,HCV inh
c1ccc(-c2nc(NCC3CCCO3)c3ccccc3n2)nc1 (stereo unspecified),-28.8%,?,?,-97.4*,?
CCCCCCCCNc1ncnc2[nH]ncc12,-26.8%,?,-5.2%[46.1 µM],-75.9*,11.2µM*
CC1=C(O)C(=O)C=C2C1=CC=C1[C@]2(C)CC[C@@]2(C)C3C[C@](C)(C(=O)O)CC[C@@]3(C)CC[C@@]12C (stereo partly specified),3.98µM*,nt,nt,nt,nt
COc1cccc(CO[C@H]2C=C[C@@H](c3ccccc3)O[C@H]2CN=[N+]=[N-])c1,nt,-17.2%[14.2 µM],nt,nt,nt
Cc1ccc(S(=O)(=O)N2CCCC2C(=O)Nc2ccc(Br)cc2)cc1 (stereo unspecified),-18.8%,-4.0%[46.1 µM],10.9%[46.1 µM],-61.2*,nt
COc1ccc(CNC(=O)c2sccc2-c2ccccc2)cc1OC,?,nt,nt,-70.6*,-29.8%
Cc1ccc(S(=O)(=O)N2CCC(C(=O)Nc3ccc(C(C)C)cc3)CC2)cc1,0.0%,nt,nt,3.7,11.2µM*
CCCCOc1ccc(C(=O)Nc2ccc3c(c2)CCCN3C(=O)c2cccs2)cc1,25.1µM*,nt,?,-87.4*,nt
COc1ccc(NC(=O)c2cc(-c3sc(NC(=O)c4ccccc4)nc3C)n(CCO)n2)cc1,-9.9%,nt,nt,47.3,nt
CCn1c(C(=O)N2CCCC(C(=O)O)C2)cc2sccc21 (stereo unspecified),-7.0%,19.3%,7.6%,3.5,11.4%
Cc1ccc(O)c(N=Cc2sc3ccccc3c2Cl)c1,37.4%,8.2%,17.0%,-9.5,-5.5%
O=[N+]([O-])c1ccc(Oc2cnc3ccccc3n2)cc1,17.0%,-1.9%[46.1 µM],3.6%,-63.1*,-17.1%
CN(Cc1ccccc1O)CC1CCCN(CCc2ccc(Cl)cc2)C1 (stereo unspecified),-20.9%,nt,nt,6.5,10µM*
Cc1ccc(NS(=O)(=O)c2ccc3c(c2)CC(=O)N3)cc1F,43.6%,3.7%,0.0%,-62.4*,17.8%
CCc1ccc(NC(=O)CN2CCCN(Cc3cccc(Cl)c3)S2(=O)=O)cc1,-12.3%,nt,?,+,nt
C=CCNc1oc(-c2cccc3ccccc23)nc1C#N,nt,8.0%,4.8%,6.6,6.31µM*
C[C@@H]1CN([C@@H](C)CO)C(=O)c2cc(Br)cnc2O[C@H]1CN(C)S(=O)(=O)c1cccs1,-5.4%,nt,nt,-11.7,nt
COc1ccc(/C=C(\C#N)C(=O)OCC(=O)NCc2ccc(Cl)cc2)cc1,nt,-0.1%,0.0%,nt,-3.4%
CCCN1CCN(CCCNC(=O)Cn2c(-c3cccs3)cc3cc(Cl)ccc32)CC1,-22.9%,nt,?,-33.3,nt
O=C(Nc1ccc(C(=O)OCc2cc(=O)n3ccsc3n2)cc1)c1cccc(F)c1,-15.4%,nt,?,-0.7,nt
Cc1cccc(-n2c(C)nc3cc(C(=O)NCC4CCCO4)ccc32)c1 (stereo unspecified),15.7%,nt,nt,-64.3*,7.2%
O=C1N/C(=C/c2ccc(Br)s2)C(=O)N1c1ccccc1,9.2%,?,?,-62.0*,-1.6%
CCOc1cc(/C=N\NC(=O)c2ccc(NC(=O)CC)cc2)ccc1OC(=O)c1ccccc1,17.3%,?,23.1µM*,?,10.9%
ClCc1cc2ccccc2nc1Cl,28.2µM*,-5.7%[46.1 µM],-15.9%,66.7,?
COc1ccc(Cn2c(CNS(=O)(=O)c3ccc4c(c3)CCCC4)nc3cccnc32)cc1,74.5%,nt,-9.9%[46.1 µM],0.8,nt
SMILES,FMDV inh,Marburg entry inh,LASV entry inh,HCMV antiviral,HCV inh
O=C(NCc1ccco1)c1ccc2c(c1)N(Cc1ccc(Cl)cc1)CCS2,-16.5%,?,?,?,10µM*
CCN1CCC(N(Cc2ccc3c(c2)OCO3)C(=O)Nc2cc(Cl)ccc2C(=O)OC)CC1,-24.2%,nt,?,-79.8*,nt
CCC1CN(C(=O)N2CCC(C(=O)NCCc3ccc(OC)cc3OC)CC2)c2cc(C)ccc2O1 (stereo unspecified),28.2µM*,nt,-18.2%[46.1 µM],-1.3,nt
Cn1c(SCc2ccccc2)nnc1-c1ccco1,14.2%,26.2%[46.1 µM],?,21.2,4.8%
COc1cccc(CNC(=O)NCc2noc3ccc(C)cc23)c1,-5.4%,nt,12.9%[46.1 µM],-12.8,nt
CCOC(=O)c1c(NC(=O)CSc2nc3cccnc3n2C)sc(C(C)=O)c1C,28.2µM*,10µM*,-10.4%,nt,?
CC(OC(=O)c1cc2sccc2n1C)C(=O)NC(C)(C)C (stereo unspecified),-22.5%,nt,nt,-15.8,10µM*
CCOC(=O)Cc1csc(NC(=O)c2ccc3c(c2)OCO3)n1,-8.7%,-4.3%,-11.8%,47.8,-30.8%
COc1cc(NCCCn2cnc3c(OC)ncnc32)cc(OC)c1OC,-8.9%,nt,nt,-3.9,nt
CCCCC(CC)C(=O)Nc1ncc([N+](=O)[O-])s1 (stereo unspecified),?,?,?,-74.5*,?
CCS(=O)(=O)NCc1c(C)ncc2c1CCN(C(=O)c1csc(-c3cccs3)n1)C2,-7.2%,nt,nt,nt,nt
Clc1ccc(C2=Nn3c(Cn4nnc5ccccc54)nnc3SC2)cc1,-22.9%,-25.8%,-28.2%,156.9,0.1%
O=C(/C=C/c1cccs1)c1ccc(NC(=O)c2cccc(Br)c2)cc1,1.4%,-7.1%,0.4%,38.7,6.31µM*
Cc1cc(-c2ccc(C)c(S(=O)(=O)N(C)c3ccc(C)c(C)c3)c2)on1,39.8µM*,nt,-23.0%[46.1 µM],-39.0,nt
CCn1cc(C(=O)NCCCN2CCC(C)CC2)c(=O)c2cc(S(=O)(=O)N3CCOCC3)ccc21,14.4%,nt,nt,-37.2,-1.6%
CC(C)Cn1c(N)c(C(=O)COC(=O)c2cc(-c3ccccc3)nc3ccccc23)c(=O)n(C)c1=O,?,-14.1%,0.5%,-14.2,?
CN(C)CCN(C(=O)c1cccc2ccccc12)c1nc2cc3c(cc2s1)OCO3,-16.7%,?,19.7%[46.1 µM],-111.8*,10µM*
O=C(N/N=C/c1cc(Br)ccc1O)c1ccncc1,17.9%,2.82µM*,?,0.0,?
CCN1CCC(NC(=O)Nc2cc(Cl)ccc2OC)CC1,-4.2%,7.08µM*,-6.7%[46.1 µM],-12.9,0.6%
C[C@@H]1C=C(C(=O)N2CCOCC2)O[C@H](OCc2ccc(CO)cc2)C1,-4.3%,nt,nt,-17.7,-1.0%[8.37 µM]
COc1ccc(NC(=O)CSc2nc(-c3ccccc3)nc3c2Cc2c(CO)cnc(C)c2O3)cc1Cl,-11.9%,nt,-6.3%[46.1 µM],3.5,nt
COc1cccc(CNC(=O)[C@@H]2CCCN2C(=O)[C@H]2CCCCN2C(=O)c2ccccc2C)c1,-7.2%,nt,nt,-9.3,nt
N#C/C(=C\c1ccccc1C(F)(F)F)C(=O)Nc1ccccc1,21.6%,-2.4%,3.7%,-28.6,0.6%
